Bioassay records (PubChem)
TDP1 cell CPT = DT40-hTDP1 cell growth loss with CPT; chicken DT40 Tdp1-/-;hTDP1 cells + 20 nM CPT, ATP luminescence, 48 h; Potency, µM (highest dose often 46.2 µM), actives largely listed as inhibitors; 12% of 420,000 active; AID 686979; further: nearly all actives have a fitted effect of over 55% in size
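Chicken DT40 Tdp1-/- cells complemented with human TDP1, 400 cells/well, exposed to compounds plus 20 nM camptothecin for at least 48 h at 37 C; viability read as ATP content by CellTiter-Glo luminescence.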
HT1080NT lethal = kills 2HG-producing HT-1080-NT fibrosarcoma cells; 1.6% of 360,000 active; HT-1080-NT fibrosarcoma viability, CellTiter-Glo ATP luminescence, 48 h; AID 686970; Potency, µM (doses to about 46.1 µM), most hits filed as cytotoxic;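 further: NT is the 2HG producing partner of a matched IDH1 knockdown line; nearly all actives have a fitted effect of over 55% in size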
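HT-1080-NT fibrosarcoma cells (2HG-overproducing), 750 cells/well in RPMI with 5% FBS, dosed after 2 h and incubated 48 h at 37C. CellTiter-Glo luminescence normalized to DMSO and no-cell wells; concentration-response curves fitted and classed.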
IL1B secr inh = inflammasome signaling inhibition, IL-1 beta readout. activity change, % at 57.5 µM. 4.7% of 360,000 active. THP-1 LPS/ATP IL-1B secretion, AlphaLISA, 16 h; hits give low values; in the data active means activity change below about -50%; inconclusive means mostly about -30% to -49%
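Secreted IL-1B measured by AlphaLISA bead assay after 16 h compound exposure of THP-1 cells; compounds (final up to 57.5 uM) added 1 h before LPS (250 ng/mL) and ATP (1.25 mM) stimulation; lower signal means less secretion.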
DT40 TDP1 no CPT = qHTS for Inhibitors of human tyrosyl-DNA phosphodiesterase 1 (TDP1): qHTS in cells in absence of CPT; Potency, µM (series often up to 46.2 µM), usual class: inhibitors; DT40 Tdp1-/- hTDP1 cells, no CPT, ATP luminescence, 48 h; 15% of 420,000 active; AID 686978, 2013; further: nearly all actives have a fitted effect of over 55% in size
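A cellular qHTS used chicken DT40 cells lacking endogenous Tdp1 but carrying stably transfected human TDP1. Compounds were applied without camptothecin, and cell growth kinetics were judged by ATP-dependent luminescence after ≥48 hr.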
HT1080 IDH1KD tx = HT-1080 IDH1 knockdown cell toxicity (counter line). HT-1080 IDH1 knockdown viability, ATP luminescence, 48 h. Potency, µM (doses to about 46.1 µM), actives largely listed as cytotoxic. 2% of 360,000 active
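IDH1KD HT-1080 cells, 750/well, RPMI + 5% FBS; compound pinned after 2 h settling; 48 h, 37 °C; CellTiter-Glo luminescence; % activity normalised to DMSO and no-cell wells; curves fitted, classed by r2 and efficacy.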
Hits are given with their value; [ ] = another dose, or the depositor's remark. Most compounds without a hit are left out; they make up all but 19% or so of the library. Unless noted, the call rests on the fitted dose curve; in most records, active means well fitted curve in the direction sought with a large enough effect; inconclusive means small, poorly fitted or top-dose-only effect, or another doubt; inactive means no such curve, though single readings can be large; an effect the other way counts as inactive or inconclusive.

For Cc1onc(-c2ccc(Cl)cc2Cl)c1-c1csc(N/N=C/c2ccccc2Cl)n1 the results were TDP1 cell CPT inconclusive, HT1080NT lethal inactive, IL1B secr inh inactive, DT40 TDP1 no CPT 11.6µM and HT1080 IDH1KD tx inactive.
Screening CN1C(=O)CC(Sc2ccccc2C(=O)O)C1=O (configuration not stated) returned TDP1 cell CPT inactive, HT1080NT lethal inactive[9.24 µM], IL1B secr inh inactive, DT40 TDP1 no CPT inactive and HT1080 IDH1KD tx inactive.
Screening COc1ccc(OC)c(CN2CCN(C(=O)c3ccc(S(=O)(=O)N4CCCCCC4)cc3)CC2)c1 returned TDP1 cell CPT inconclusive, HT1080NT lethal inactive, IL1B secr inh inconclusive, DT40 TDP1 no CPT 20.6µM and HT1080 IDH1KD tx inactive.
C[C@@H]1CN([C@H](C)CO)C(=O)c2cc(Br)cnc2O[C@@H]1CN(C)C(=O)Cc1ccccc1 was read as TDP1 cell CPT inactive, HT1080NT lethal inactive, IL1B secr inh inactive, DT40 TDP1 no CPT inactive and HT1080 IDH1KD tx inactive.
For COc1ccc(NC(=O)CCNC(=O)N2CC(=O)Nc3ccccc32)cc1OC the results were TDP1 cell CPT inactive, HT1080NT lethal inactive, IL1B secr inh inactive, DT40 TDP1 no CPT inactive and HT1080 IDH1KD tx inactive.
CC1=CC(=O)CC(C)(C)[C@@]1(O)/C=C/[C@@H](C)O[C@@H]1O[C@H](CO)[C@@H](O)[C@H](O)[C@H]1O was read as TDP1 cell CPT inactive, HT1080NT lethal inactive, IL1B secr inh inactive, DT40 TDP1 no CPT inactive and HT1080 IDH1KD tx inactive.
CCc1c(C)nc2cc(-c3cc(OC)cc(OC)c3)nn2c1N1CCN(CCN2CCOCC2)CC1 was read as TDP1 cell CPT 23µM, HT1080NT lethal inactive, IL1B secr inh inconclusive, DT40 TDP1 no CPT 16µM and HT1080 IDH1KD tx inactive.
Screening CCCCn1cnc2c(SCc3ccccn3)nc(N)nc21 returned TDP1 cell CPT inactive, HT1080NT lethal inactive, IL1B secr inh -74.5, DT40 TDP1 no CPT inactive and HT1080 IDH1KD tx inactive.
CCOCC(=O)Nc1cc(C)on1 was read as TDP1 cell CPT inactive, HT1080NT lethal inactive, IL1B secr inh inactive, DT40 TDP1 no CPT inactive and HT1080 IDH1KD tx inactive.
Cc1ccc(CN2CCN(c3cccc4[nH]ccc34)CC2)cc1 was read as TDP1 cell CPT 16µM, HT1080NT lethal inactive, IL1B secr inh inactive, DT40 TDP1 no CPT inconclusive and HT1080 IDH1KD tx inactive.
`COc1ccc(C2=NS(=O)(=O)N(C)C(C(=O)NCc3ccccc3)=C2)cc1OC` gave TDP1 cell CPT inconclusive, HT1080NT lethal inactive, IL1B secr inh inactive, DT40 TDP1 no CPT inconclusive and HT1080 IDH1KD tx inactive.
Cc1cc(C)n(CCc2nc(-c3ccco3)cs2)n1 was read as TDP1 cell CPT 11µM, HT1080NT lethal inactive, IL1B secr inh inactive, DT40 TDP1 no CPT 13µM and HT1080 IDH1KD tx inactive.
For CC(C)CN(CC(C)C)CC(O)Cn1cc(/C=C/C(=O)c2ccccc2)c2ccccc21 (configuration not stated) the results were TDP1 cell CPT 4.1µM and DT40 TDP1 no CPT 4.6µM.
Screening COc1ccc(S(=O)(=O)NC(=O)C2(C)CCN2C(=O)CC2CCCCC2)cc1OC (configuration not stated) returned TDP1 cell CPT inactive, HT1080NT lethal inactive, IL1B secr inh inactive, DT40 TDP1 no CPT inactive and HT1080 IDH1KD tx inactive.
COc1ccc(CNc2nc(C)c([N+](=O)[O-])c(C)c2C#N)cc1 was read as TDP1 cell CPT 18.4µM, HT1080NT lethal inactive, IL1B secr inh inactive, DT40 TDP1 no CPT inconclusive and HT1080 IDH1KD tx inactive.
Screening CCCCNc1c2c(nc3c(-c4ccccc4)c(C)nn13)CCC2 returned TDP1 cell CPT 21µM, HT1080NT lethal inactive, IL1B secr inh inactive, DT40 TDP1 no CPT 29µM and HT1080 IDH1KD tx inactive.
`Cc1cccc(NC(=S)NNC(=O)CCn2cc(C)cn2)c1` gave TDP1 cell CPT inactive, HT1080NT lethal 1.3µM, IL1B secr inh inactive, DT40 TDP1 no CPT inactive and HT1080 IDH1KD tx 2.8µM.
OC(c1ccc(F)c(F)c1)c1nc(-c2ccc3c(c2)OCO3)cs1 (configuration not stated) was read as TDP1 cell CPT 20.6µM, HT1080NT lethal inactive, IL1B secr inh inactive, DT40 TDP1 no CPT inconclusive and HT1080 IDH1KD tx inactive.
For CC(=O)c1ccc(C)cc1OC(=O)c1cccc(F)c1 the results were TDP1 cell CPT inactive, HT1080NT lethal inactive, IL1B secr inh inactive, DT40 TDP1 no CPT inactive and HT1080 IDH1KD tx inactive.
For CC(=O)c1c[nH]c(C(=O)NCc2ccccc2Cl)c1 the results were TDP1 cell CPT inactive, HT1080NT lethal inactive, IL1B secr inh inactive, DT40 TDP1 no CPT inactive and HT1080 IDH1KD tx inactive.
Screening COc1ccc(/C=N/N(C(C)=O)c2nc(-c3ccc(C)cc3)cs2)cc1 returned TDP1 cell CPT inactive, HT1080NT lethal inactive, IL1B secr inh inconclusive, DT40 TDP1 no CPT 13µM and HT1080 IDH1KD tx inactive.
For O=C(O)c1ccc(-c2ccc(/C=N/Nc3ccc([N+](=O)[O-])cc3)o2)cc1 the results were TDP1 cell CPT inconclusive, HT1080NT lethal inactive, IL1B secr inh inactive, DT40 TDP1 no CPT inactive and HT1080 IDH1KD tx inactive.
Screening COc1cccc(Nc2nc(N)nc(CCl)n2)c1 returned TDP1 cell CPT 13µM, HT1080NT lethal 7.3µM, DT40 TDP1 no CPT inconclusive and HT1080 IDH1KD tx 10µM.
For COC(=O)C1=CN(c2ccc(N3CCOCC3)cc2)C(N)=C(C#N)C1c1ccc(-c2ccccc2)cc1 (configuration not stated) the results were TDP1 cell CPT 7.31µM, HT1080NT lethal inactive, IL1B secr inh inactive, DT40 TDP1 no CPT 5.8µM and HT1080 IDH1KD tx inactive.
`Cc1oc2ncn(C)c(=O)c2c1C(=O)N(C)c1ccccc1F` gave TDP1 cell CPT inactive and DT40 TDP1 no CPT inactive.
For CCOc1cc(CNc2ccc(OC)cc2)cc(Br)c1OCC(=O)NC(C)(C)C the results were TDP1 cell CPT inconclusive, HT1080NT lethal inconclusive, IL1B secr inh inconclusive, DT40 TDP1 no CPT inconclusive and HT1080 IDH1KD tx inactive.
COc1ccc(N2C(=O)[C@@H]3C(c4cccnc4)=NO[C@@H]3C2=O)cc1 was read as TDP1 cell CPT inconclusive, HT1080NT lethal inactive, IL1B secr inh inactive, DT40 TDP1 no CPT inconclusive and HT1080 IDH1KD tx inactive.
For COc1ccc(N2C[C@H](CSC)[C@@H](CC(=O)Nc3ccccc3)C2=O)cc1 the results were TDP1 cell CPT inactive, HT1080NT lethal inactive, IL1B secr inh inactive, DT40 TDP1 no CPT inconclusive and HT1080 IDH1KD tx inactive.
`CCCOc1ccc(Cn2cnc3ccccc32)cc1` gave TDP1 cell CPT inconclusive, HT1080NT lethal inactive, IL1B secr inh inactive, DT40 TDP1 no CPT 13µM and HT1080 IDH1KD tx inactive.
`Cc1ccc(-n2ncc(C(=O)NCCN3CCCC3)c2C2CCN(C(=O)OC(C)(C)C)CC2)cc1` gave TDP1 cell CPT 23µM and DT40 TDP1 no CPT inconclusive.
Screening CNC(=O)/C(C#N)=C/c1cccc(Oc2ccccc2)c1 returned TDP1 cell CPT 26µM, HT1080NT lethal inactive, IL1B secr inh -102, DT40 TDP1 no CPT 23µM and HT1080 IDH1KD tx inconclusive.
Cc1ccc(/C([O-])=C(/C(=S)Nc2ccc(SC(F)F)cc2)[n+]2ccccc2)cc1[N+](=O)[O-] was read as TDP1 cell CPT inconclusive, HT1080NT lethal inactive, IL1B secr inh inactive, DT40 TDP1 no CPT 11.6µM and HT1080 IDH1KD tx inactive.
`CCCNC(=O)NC(=O)c1cnccc1C(F)(F)F` gave TDP1 cell CPT inactive, HT1080NT lethal inactive, IL1B secr inh inactive, DT40 TDP1 no CPT inactive and HT1080 IDH1KD tx inactive.
